Test results reported in PubChem BioAssay (NCATS).
Inconclusive results are not listed. Active and inactive are the calls of the source. Unless noted, calls follow the shape of the dose curve; as a rule, active = well fitted curve in the direction sought with a large enough effect; inconclusive = small, poorly fitted or top-dose-only effect, or another doubt; inactive = no such curve, though single readings can be large; an effect the other way counts as inactive or inconclusive.

How the values were obtained:
[1] = AP1 Signaling Pathway (AID 357; active = well fitted curve in either direction with a large enough effect, not every such curve was filed as active;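 also: ME-180 reporter cells stimulated with EGF at its EC50 level; % is scaled to controls: 0 for no effect and ±100 for the full control effect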)
Method in brief: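 A ratiometric CCF4 readout (405 nm excitation; 460 and 530 nm emission) quantified AP-1-driven beta-lactamase in ME-180 cells after 5 h with compound and EC50 EGF; AC50 values were derived for activators and inhibitors.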

[2] = NFAT Signaling Pathway (AID 444; active = well fitted curve in either direction with a large enough effect, not every such curve was filed as active;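 also: carbachol stimulus at about its EC50 of 1 µM final; % is scaled to controls: 0 for no effect and ±100 for the full control effect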); settings: Jurkat NFAT-bla M1, carbachol, beta-lactamase ratio, 5 h; at 17.2 µM (top of the series) unless noted
Method in brief: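 Jurkat cells with NFAT-driven β-lactamase reporter and co-expressed M1 receptor, stimulated with carbachol (final 1 uM, ~EC50), compound titration, 5 h at 37 °C. CCF4 loaded 1 h at RT; 460/530 nm ratio gave %activity and AC50.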

[3] = Stat Signaling Pathway (AID 446; active = well fitted curve in either direction with a large enough effect, not every such curve was filed as active;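 also: ME-180 cervical cancer cells given 40 pM IL-6 alongside compound; SIE-controlled beta-lactamase reporter measured as 460/530 nm FRET emission ratio; % is scaled to controls: 0 for no effect and ±100 for the full control effect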)
Method in brief: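 ME-180 SIE-bla cells; overnight plating; cpd + IL-6 40 pM, 5 h, 37 C; LiveBLAzer 2.5 h RT; 460/530 nm emission ratio. Normalized to 300 pM IL-6 and 125 nM JAK inhibitor controls.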

[4] = molecular target: Glucocorticoid receptor (Homo sapiens) (UniProt P04150); test: GR-GFP Redistribution (AID 450;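 active = compounds whose dose series gives a full or clear partial fitted curve of increased nuclear translocation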; also: potency is read from the fitted curve at half-maximal effect); settings: U2OS GR-GFP nuclear translocation, laser cytometry, 2 h
[5] = molecular target: Glucocorticoid receptor (Homo sapiens) (UniProt P04150); test: GR-EFC Redistribution (AID 451; calls by dose curve; also: potency is read from the fitted curve at half-maximal effect); settings: CHO-K1 GR-EFC translocation, beta-gal luminescence, 2 h
Method in brief: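 CHO-K1 cells expressing nuclear EA and GR-ED fragments of b-gal; compounds titrated up to 46 uM final, 2 h at 37 C. GR nuclear translocation read as complemented b-gal luminescence after 1 h RT detection.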

[6] = molecular target: Mitogen-activated protein kinase 10 (Mus musculus) (UniProt Q61831); test: JNK3 AlphaScreen Assay (AID 530; active = well fitted curve in either direction with a large enough effect, not every such curve was filed as active;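 also: kinase came from lysate of stimulated human HepG2 cells; signal reports phosphorylation of biotinylated GST-cJun 1-79 at Ser73 with 10 µM ATP; % is scaled to controls: 0 for no effect and ±100 for the full control effect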)
Method in brief: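 Pre-activated (IL-1β/TNFα) JNK3 in HepG2 lysates phosphorylates biotin-GST-cJun(1-79), 10 uM ATP; anti-phospho-cJun(Ser73) AlphaScreen read at room temperature, pH 7.6 Tris buffer. Compounds pre-incubated 15 min as titrations.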

[7] = Cell Viability - BJ (AID 421; calls by dose curve;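 also: potency is read from the fitted curve at half-maximal effect; cells exposed to compound for 40 hours at 37 °C before readout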); settings: BJ fibroblast viability, qHTS
Method in brief: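 Luminescent ATP signal (CellTiter-Glo, 20 min at room temperature) served as the read-out of viable BJ cells after 40 hours of compound treatment. Responses were scaled between DMSO and 100 uM tamoxifen, and AC50 values were obtained by Hill modeling.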

[8] = Cell Viability - Jurkat (AID 426;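 active = dose-dependent loss of cell ATP signal giving a full or clear fitted curve, ranked by lower potency value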; also: potency is read from the fitted curve at half-maximal effect); settings: qHTS
Method in brief: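 Jurkat (Clone E6-1) cells, 5000/well in complete medium, exposed to compounds for 40 hr at 37C; intracellular ATP measured by CellTiter-Glo luminescence after 20 min at room temperature. AC50 from Hill fits.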

[9] = Cell Viability - Hek293 (AID 427;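 active = compounds whose dose-response curve shows a full or clear partial loss of cell viability, called from curve shape rather than a numeric limit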;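 also: potency is read from the fitted curve at half-maximal effect; cells exposed to compound for 40 hours at 37 °C before reading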); settings: qHTS
Method in brief: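 Luminescent ATP read-out (CellTiter-Glo, 20 min RT) after 40 hr compound exposure at 37 °C in complete medium. Signal normalized to DMSO (basal) and 100 uM tamoxifen (100% inhibition); concentration-response fitted with the standard Hill equation to give AC50.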

[10] = Cell Viability - HepG2 (AID 433; calls by dose curve;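 also: potency is read from the fitted curve at half-maximal effect; potency for ATP loss meaning cytotoxicity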); settings: qHTS
Method in brief: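 HepG2 hepatocellular carcinoma cells (1500/well) were treated with compounds for 40 h at 37 °C in complete medium; intracellular ATP was read by CellTiter-Glo luminescence. Data were normalized to DMSO and 100 uM tamoxifen, and AC50 came from Hill fits.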

[11] = Cell Viability - MRC5 (AID 434; calls by dose curve;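 also: potency is read from the fitted curve at half-maximal effect; potency reflects cytotoxicity seen as loss of intracellular ATP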); settings: MRC5 lung fibroblast viability, qHTS
Method in brief: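 MRC5 normal human lung fibroblasts, 1500 cells/well, exposed to compound for 40 hr at 37 C. Cellular ATP was read by CellTiter-Glo luminescence; data normalized to DMSO and 100 uM tamoxifen, with AC50 from Hill fits.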

[12] = Cell Viability - SK-N-SH (AID 435; calls by dose curve;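 also: potency is read from the fitted curve at half-maximal effect; compound exposure lasted 40 h at 37 °C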); settings: SK-N-SH neuroblastoma cell viability qHTS
Method in brief: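 SK-N-SH human neuroblastoma cells (1500/well) were exposed to compounds in complete medium for 40 h at 37 °C, and intracellular ATP was then measured by CellTiter-Glo luminescence. AC50 was taken from Hill fits, normalized to DMSO and 100 uM tamoxifen.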

[13] = Cell Viability - N2a (AID 540);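 also: plate controls were DMSO alone for no effect and tamoxifen control for full effect; nearly all actives have a fitted effect of over 45% in size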
Method in brief: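 Mouse neuroblastoma N2a cells, 1500/well, exposed to compounds 40 h at 37 °C in complete medium. Viability measured as cellular ATP by CellTiter-Glo luminescence; AC50 from Hill fits of concentration-response.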

[14] = Cell Viability - NIH 3T3 (AID 541);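 also: plate controls were DMSO alone for no effect and tamoxifen positive control for full effect; nearly all actives have a fitted effect of over 25% in size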
Method in brief: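 Mouse NIH 3T3 fibroblasts, 1000 cells/well, rested 5 hr at 37 °C, then exposed to compound for 40 hr at 37 °C in complete medium. Viability read as intracellular ATP by CellTiter-Glo luminescence; AC50 from Hill-equation fits of concentration-response data.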

[15] = Cell Viability - HUV-EC-C (AID 542); also: % is scaled to controls: 0 for no effect and ±100 for the full control effect; nearly all actives have a fitted effect of over 35% in size
Method in brief: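 HUV-EC-C human vascular endothelial cells, 1000/well, exposed to compound for 40 hr at 37 °C in complete medium. Intracellular ATP was read by CellTiter-Glo luminescence. AC50 came from Hill-equation fits of concentration-response data.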

[16] = Cell Viability - H-4-II-E (AID 543); also: % is scaled to controls: 0 for no effect and ±100 for the full control effect; nearly all actives have a fitted effect of over 35% in size
Method in brief: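 Rat hepatoma H-4-II-E cells, 1500 per well, treated 40 h at 37 °C in complete medium. Cellular ATP read by CellTiter-Glo luminescence; AC50 from Hill fits of concentration-response.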

[17] = Cell Viability - SH-SY5Y (AID 544); settings: SH-SY5Y neuroblastoma cell viability; at 92.2 µM (top of the series);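 also: 0% = DMSO alone and -100% = 100 µM tamoxifen; nearly all actives have a fitted effect of over 55% in size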
Method in brief: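 SH-SY5Y human neuroblastoma cells (1500/well) incubated 5 h, then compound-treated 40 h at 37 °C in complete medium. Viability read as intracellular ATP by CellTiter-Glo luminescence after 20 min; AC50 from Hill-equation fits of qHTS concentration-response.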

[18] = Cell Viability - Renal Proximal Tubule (AID 545);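 also: 0% = DMSO only and -100% = 100 µM tamoxifen; nearly all actives have a fitted effect of over 40% in size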
Method in brief: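 Primary rat renal proximal tubule cells (1000/well) were treated with compounds for 40 hr at 37 °C in complete medium. Intracellular ATP was measured by CellTiter-Glo luminescence, and AC50 values came from Hill-equation fits of concentration-response data.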

[19] = molecular target: Cytochrome P450 1A2 (Homo sapiens) (UniProt P05177); test: p450-cyp1a2 (AID 410; calls by dose curve; also: potency is read from the fitted curve at half-maximal effect;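 as to activity change, negative = inhibition: -100% = full effect of reference inhibitor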)
Method in brief: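 20nM CYP1A2 with 100uM Luciferin-ME (at Km) in 100mM KPO4; compound preincubated 10 min, NADPH regeneration added, 60 min at room temperature. Luciferin quantified by luminescence after detection reagent; normalized to 57 uM furafylline.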

Glucocorticoid receptor (Homo sapiens), sequence (P04150 whole entry, looked up, the tested form may be a part): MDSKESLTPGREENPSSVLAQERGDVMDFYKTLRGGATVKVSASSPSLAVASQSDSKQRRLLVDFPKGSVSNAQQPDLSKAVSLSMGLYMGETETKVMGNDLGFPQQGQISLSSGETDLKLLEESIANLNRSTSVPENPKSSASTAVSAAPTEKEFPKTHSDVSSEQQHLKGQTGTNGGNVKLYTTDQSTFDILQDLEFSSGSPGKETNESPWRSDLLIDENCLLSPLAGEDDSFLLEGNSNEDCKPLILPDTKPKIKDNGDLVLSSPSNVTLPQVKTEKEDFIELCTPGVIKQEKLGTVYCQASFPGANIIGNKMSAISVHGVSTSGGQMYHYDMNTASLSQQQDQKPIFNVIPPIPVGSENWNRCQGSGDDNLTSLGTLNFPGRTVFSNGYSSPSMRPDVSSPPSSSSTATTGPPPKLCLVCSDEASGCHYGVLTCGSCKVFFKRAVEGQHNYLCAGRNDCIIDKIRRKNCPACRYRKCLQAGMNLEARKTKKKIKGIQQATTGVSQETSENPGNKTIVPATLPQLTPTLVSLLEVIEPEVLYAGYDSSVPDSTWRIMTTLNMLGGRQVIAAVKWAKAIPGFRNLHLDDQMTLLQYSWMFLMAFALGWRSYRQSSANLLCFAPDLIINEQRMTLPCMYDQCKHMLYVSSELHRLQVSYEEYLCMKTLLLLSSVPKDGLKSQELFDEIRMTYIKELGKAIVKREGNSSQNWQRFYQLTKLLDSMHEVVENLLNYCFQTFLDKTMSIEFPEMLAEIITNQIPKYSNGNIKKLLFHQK
Cytochrome P450 1A2 (Homo sapiens), sequence (P05177 whole entry, looked up): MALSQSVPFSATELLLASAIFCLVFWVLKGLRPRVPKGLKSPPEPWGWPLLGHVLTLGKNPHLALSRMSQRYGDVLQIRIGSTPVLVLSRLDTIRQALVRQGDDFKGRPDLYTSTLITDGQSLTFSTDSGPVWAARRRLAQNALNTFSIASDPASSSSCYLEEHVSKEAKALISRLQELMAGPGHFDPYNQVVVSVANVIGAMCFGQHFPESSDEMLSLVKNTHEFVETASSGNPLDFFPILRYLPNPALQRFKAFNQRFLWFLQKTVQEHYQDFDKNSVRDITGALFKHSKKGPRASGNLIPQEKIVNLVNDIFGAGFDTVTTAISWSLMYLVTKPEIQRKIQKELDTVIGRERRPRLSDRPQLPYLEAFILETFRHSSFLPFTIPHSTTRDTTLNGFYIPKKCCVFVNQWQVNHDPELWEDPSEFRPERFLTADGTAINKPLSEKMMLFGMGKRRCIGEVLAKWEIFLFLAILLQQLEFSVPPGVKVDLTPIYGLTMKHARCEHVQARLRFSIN

Cc1c(NC(=O)c2cccnc2)c(=O)n(-c2ccccc2)n1C
inactive: outcome [1] | activity change, negative = inhibition [2] -13.6% | outcome [3] | Potency [4] > 20.6 µM | Potency [5] > 20.6 µM | outcome [6]

C[C@@H](N)C(=O)O
inactive: Potency [4] > 46 µM | Potency [5] > 46 µM | outcome [6]

CCCC(O)C(CC)CO (stereo not drawn)
inactive: Potency [7] > 92 µM | Potency [8] > 92 µM | Potency [9] > 92 µM | Potency [10] > 92 µM | Potency [11] > 92 µM | Potency [12] > 92 µM | outcome [6] | outcome [13] | outcome [14] | outcome [15] | outcome [16] | viability change, negative = cytotoxic [17] -7.87% | outcome [18]

Cc1c(N(C)C)c(=O)n(-c2ccccc2)n1C
inactive: Potency [7] > 92 µM | Potency [8] > 92 µM | Potency [9] > 92 µM | Potency [10] > 92 µM | Potency [11] > 92 µM | Potency [12] > 92 µM | activity change, negative = inhibition [2] -3.81% | outcome [3] | Potency [4] > 20.6 µM | Potency [5] > 20.6 µM | outcome [6] | outcome [13] | outcome [14] | outcome [15] | outcome [16] | viability change, negative = cytotoxic [17] -14.6% | outcome [18]

CC(=O)OCC(COC(C)=O)OC(C)=O
inactive: Potency [7] > 92 µM | Potency [8] > 92 µM | Potency [9] > 92 µM | Potency [10] > 92 µM | Potency [11] > 92 µM | Potency [12] > 92 µM | outcome [6] | outcome [13] | outcome [14] | outcome [15] | outcome [16] | viability change, negative = cytotoxic [17] 13.4% | outcome [18]

O=C1c2cccc(O)c2C(=O)c2c(O)cccc21
inactive: Potency [7] > 92 µM | Potency [9] > 92 µM | Potency [10] > 92 µM | Potency [11] > 92 µM | outcome [13] | outcome [15] | outcome [16] | outcome [18]

CC[N+](C)(CC)CCOC(=O)C1c2ccccc2Oc2ccccc21
active: Potency [19] 10 µM
inactive: outcome [3] | outcome [6]

CCCNC(C)(C)COC(=O)c1ccccc1
inactive: outcome [1] | outcome [3] | Potency [4] > 20.6 µM | Potency [5] > 20.6 µM | outcome [6]

O=C(c1ccccc1)C(O)c1ccccc1 (stereo not drawn)
inactive: Potency [7] > 92 µM | Potency [8] > 92 µM | Potency [9] > 92 µM | Potency [10] > 92 µM | Potency [11] > 92 µM | Potency [12] > 92 µM | outcome [6] | outcome [13] | outcome [14] | outcome [15] | outcome [16] | viability change, negative = cytotoxic [17] -3.66% | outcome [18]

CC(C)(C)C(=O)OCOC(=O)[C@@H]1N2C(=O)[C@@H](NC(=O)[C@H](N)c3ccccc3)[C@H]2SC1(C)C
inactive: Potency [19] | outcome [3] | outcome [6]

CC(=O)Nc1cccc(O)c1
inactive: Potency [7] > 92 µM | Potency [8] > 92 µM | Potency [9] > 92 µM | Potency [10] > 92 µM | Potency [11] > 92 µM | Potency [12] > 92 µM | outcome [6] | outcome [13] | outcome [14] | outcome [15] | outcome [16] | viability change, negative = cytotoxic [17] 15.1% | outcome [18]

FC(F)(F)C(Cl)Br (stereo not drawn)
inactive: Potency [7] > 92 µM | Potency [8] > 92 µM | Potency [9] > 92 µM | Potency [10] > 92 µM | Potency [11] > 92 µM | Potency [12] > 92 µM | outcome [6] | outcome [13] | outcome [14] | outcome [15] | outcome [16] | viability change, negative = cytotoxic [17] -0.71% | outcome [18]

O=C1C(c2[nH]c3ccccc3c2O)=Nc2ccccc21
active: viability change, negative = cytotoxic [17] -102%
inactive: Potency [7] > 92 µM | Potency [8] > 92 µM | Potency [9] > 92 µM | Potency [10] > 92 µM | Potency [11] > 92 µM | Potency [12] > 92 µM | outcome [13] | outcome [15] | outcome [16] | outcome [18]

CCN(CC)C(=O)c1cccc(C)c1
inactive: Potency [7] > 92 µM | Potency [8] > 92 µM | Potency [9] > 92 µM | Potency [10] > 92 µM | Potency [11] > 92 µM | Potency [12] > 92 µM | outcome [6] | outcome [13] | outcome [15] | outcome [16] | viability change, negative = cytotoxic [17] -22.4% | outcome [18]
